# Reference: PubChem BioAssay (NCI)
# The panel holds about 83,000 compounds, 20% with a hit somewhere; the sample as a whole holds those more often.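 Percent growth is the endpoint: 0 to 100 indicates growth inhibition (40 means 60% inhibition), 0 means no net growth, and negative values indicate cell death.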 Unmarked numbers belong to inactive results. Activity calls are given as the source filed them. How the source made its calls: active means growth percent below 10; inactive means the rest.
# How the values were obtained:
# Experiment in all cases: NCI-60 one-dose screen, 48 h (100 = growth as untreated, 0 = no growth, -100 = all killed)
# Conditions in all cases: 10 µM unless noted
# DU-145 prostate = tested on: DU-145 prostate
# K-562 leukemia = tested on: K-562 leukemia
# MALME-3M melanoma = tested on: MALME-3M melanoma
# MDA-MB-231 breast = tested on: MDA-MB-231 breast
# RXF 393 renal = tested on: RXF 393 renal
# SF-268 CNS = tested on: SF-268 CNS
# SF-295 CNS = tested on: SF-295 CNS
# SF-539 CNS = tested on: SF-539 CNS
# UACC-257 melanoma = tested on: UACC-257 melanoma
# M14 melanoma = tested on: M14 melanoma
# HCT-15 colon = tested on: HCT-15 colon
# HT29 colon = tested on: HT29 colon
# SNB-19 CNS = tested on: SNB-19 CNS
# U251 CNS = tested on: U251 CNS
# PC-3 prostate = tested on: PC-3 prostate
# SK-MEL-5 melanoma = tested on: SK-MEL-5 melanoma
# UACC-62 melanoma = tested on: UACC-62 melanoma
# SK-MEL-28 melanoma = tested on: SK-MEL-28 melanoma
# LOX IMVI melanoma = tested on: LOX IMVI melanoma
SMILES,growth (DU-145 prostate) [%],growth (K-562 leukemia),growth (MALME-3M melanoma) [%],growth (MDA-MB-231 breast) [%],growth (RXF 393 renal) [%],growth (SF-268 CNS) [%],growth (SF-295 CNS) [%],growth (SF-539 CNS) [%],growth (UACC-257 melanoma) [%],growth (M14 melanoma) [%],growth (HCT-15 colon),growth (HT29 colon),growth (SNB-19 CNS) [%],growth (U251 CNS) [%],growth (PC-3 prostate) [%],growth (SK-MEL-5 melanoma) [%],growth (UACC-62 melanoma) [%],growth (SK-MEL-28 melanoma) [%],growth (LOX IMVI melanoma)
CCC1=CCC[C@@]2(C)CCC[C@@]3(C)CCCC(C)(C)[C@]1([O-])[O+]32,105,101%,107,121,111,107,99.7,103,105,101,108%,102%,102,103,96.5,101,103,96.8,–
CCOC(=O)c1cn2c3c(cccc3c1=O)C(=O)/C(=C/c1cccc(Cl)c1Cl)C2,106,91%,116,89.5,87,87.9,95.8,101,87.5,98.7,117%,99.9%,94.9,94.6,90.8,91.2,67.9,106,99.7%
ClC(Cl)c1nc(-c2ccccc2)nc2cc(-c3ccccc3)nn12,32.4,36.9%,93,60,19.8,57.2,97.7,79,102,98.7,7.78% (active),2.11% (active),55.7,14.6,35.4,90.4,62.8,107,–
CC(C)(C)n1cc(-c2ccnc(NCCCNS(=O)(=O)c3ccc(F)cc3)c2)c(-c2cccc(O)c2)n1,63.4,9.04% (active),38.1,33.2,38.7,51.4,26.8,28.4,50.1,29,0.588% (active),13.9%,71.3,50.5,27.5,13.3,59.8,39.2,-51.5% (active)
CSc1nc2c(c(=O)[nH]1)C(c1ccc(C)cc1)C=C(C(=O)O)N2 (stereo unspecified),123,110%,98.8,136,112,115,89.5,106,110,99.8,105%,118%,133,109,109,102,129,99.9,–
FC(F)(F)c1cccc(-c2cn3c(ccc4ccccc43)n2)c1,106,86.5%,102,79.2,115,98.7,88.5,99.5,114,95.4,90.9%,102%,100,86.9,83,92.4,79.9,115,90.1%
O=C1NC(=C(Cl)Cl)/C(=N/S(=O)(=O)N2CCC(C3(C(F)(F)F)N=N3)CC2)N1,102,8.72% (active),100,71.2,79.5,86,101,98.2,97.2,98.9,-60.6% (active),-10.2% (active),86.7,45.2,89.6,92,91.7,99.1,–
O=C(O)COc1ccc(-c2cssc2=S)cc1,120,115%,97,110,107,105,97.3,96.3,94.5,105,99.4%,87.5%,105,98.2,104,100,107,108,96.6%
Cc1csc(NC(c2ccccc2)c2c(C)nc3ccccn23)n1 (stereo unspecified),110,88.1%,97.2,96.8,122,103,87.1,101,94.8,95.3,100%,98%,93.5,94.7,82.6,99.6,94.2,110,96.5%
Cc1cc(N/N=C/c2nc(-c3ccccc3)oc2C)c2cc(Br)ccc2n1,91.3,21.9%,95.2,53.5,102,95,95,75.2,102,91.6,43.6%,65.6%,91.2,38.5,79.5,103,88.3,26,-31.7% (active)
N=C(N)c1ccc(-c2cc(Cl)cc(Cl)c2)cn1,99.5,17.5%,95.8,85.6,41.5,84.9,98.2,89.6,102,96.4,86.4%,55.5%,92.7,97.3,80,89.3,97.2,97.3,–
CC(=O)c1cc2c(N)c(C(=O)Nc3cccc4c3OCCO4)sc2nc1C,104,74.7%,101,100,99.2,96.3,92.8,100,99.5,94.4,97.3%,103%,93.2,99.4,91.4,95.3,67.8,94,97.5%
Clc1cc(Cl)c2nc(-c3ccc(-c4ccc(/C=N/NC5=NCCN5)cc4)s3)cn2c1,87.4,3.66% (active),74.9,73.9,81.4,86,98.3,63.5,99,97.8,38%,35%,100,87.2,76.5,88,98.8,99.7,–
C=C1CCC2C(C)(CO)C(O)CCC2(C)C1CC(NCc1ccccc1)C1=CCOC1=O (stereo unspecified),104,101%,100,99.6,103,86.5,111,101,102,97.3,105%,99.6%,101,96.2,101,113,94.5,101,97.5%
CC(C)CSc1nc(NN)c(C#N)c(-c2ccccc2)n1,103,94.5%,118,107,90.1,84.6,88.1,94.5,110,107,86.6%,103%,88.8,95.3,89.3,91.1,95.3,107,90.6%
CCOC(=O)c1ccc(NC(=O)N2CC(C)OC(C)C2)cc1 (stereo unspecified),111,89.9%,101,96.5,98.6,106,98.5,95.8,106,107,96.2%,101%,93.2,97.4,103,99.7,87.6,98.5,96%
N=C(N)c1ccc(-c2ccc(-c3ccc4ccccc4c3)s2)cc1,99.6,1.51% (active),105,95.4,61.6,94.7,102,97,106,99.6,3.41% (active),-42% (active),97.1,27,91.6,93.9,96.9,100,–
